Source: PubChem BioAssay AID493083 (Broad Institute, 2011)
About 95 (4%) of roughly 2,400 compounds were called active. About 3% were inconclusive and are not listed.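 The calls were made as follows: active = compounds lowering signal whose fitted AC50 is at most ten times the top tested dose; inconclusive = flat fit with moderate inhibition, or poor curve fit; inactive = the rest.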 These entries were drawn from the full list. Entries with a potency or affinity are not part of this list.

Test: GFP reporter loss versus dox-driven RFP – NIH3T3 R4 cells, cherry-pick, set 3, dose response (AID 493083);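 also: 0% = neutral control wells and -100% = didemnin B positive control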
Details: NIH3T3 R4 HSF-1 GFP reporter, heat shock, 48 h; series mostly up to 19.5 µM; activity change, negative = inhibition: at the top concentration

Activity change, negative = inhibition, inactive:
CCC(C(=O)OCC(=O)Nc1cc(Cl)ccc1Cl)c1ccccc1 (stereo not drawn) -0.627%
O=C(O)c1cccc(Nc2ccnc(Nc3cccc(C(=O)O)c3)n2)c1 -5.94%
Cc1cc(Nc2cccc(Cl)c2)nc(-c2ccccc2O)n1 2.12%
CC(=O)NC(=S)Nc1cccc(S(=O)(=O)NC2=NCCC2)c1 -1.24%
Cn1c(=O)c2ncn(CC(=O)Nc3ccc4c5c(cccc35)CC4)c2n(C)c1=O 29.5%
COc1ccc(OCCN2C(=O)c3ccccc3C2=O)cc1 -7.76%
CCN(CC)C(=O)CN1C(=O)/C(=C/c2ccccc2)SC1=S 6.39%
CC(C)N1CCC(N2CCN(C3CCCC3)CC2CCO)CC1 (stereo not drawn) -0.505%
CC(CCc1ccccc1)NC(=O)CCNS(=O)(=O)c1ccccc1 (stereo not drawn) 1.85%
CCCC(C)NS(=O)(=O)c1ccccc1 (stereo not drawn) -1.47%
Cc1ccc(-c2nnn(CC(=O)N(Cc3cccs3)C(C(=O)NC3CCCC3)c3ccncc3)n2)cc1 (stereo not drawn) 20.9%
CCCN(CCC)S(=O)(=O)c1ccc(NC(=O)c2cc(C(=O)OC)cc([N+](=O)[O-])c2)cc1 8.28%
NC(=O)CC(NC(=O)Cc1ccc(Cl)cc1)c1ccc(NC2CCCCCC2)c([N+](=O)[O-])c1 (stereo not drawn) -4.13%
Cc1cc(C)cc(SCc2noc(C(=O)NCc3ccccc3)c2C(=O)NCc2ccccc2)c1 -2.26%
O=[N+]([O-])c1ccccc1CCc1cnc(Cl)s1 -12.9%
O=C(CNC(=O)C1CCCCC1)NC1=NCCS1 -0.457%
CC(C)(C)N1[C@@H](CC(=O)O)c2cc(C(F)(F)F)ccc2S1(=O)=O 1.39%
Cc1cc(C)n(-c2ccc(NC(=O)C3CCCCN3C(=O)c3ccoc3C)cc2)n1 (stereo not drawn) 7.41%
COc1ccc(C(C)NC(=S)NC2CCCCC2)cc1OC (stereo not drawn) 3.12%
COc1ccc(C(C(=O)NC2CCCCC2)N(C(=O)CCl)c2cccc(Cl)c2)cc1 (stereo not drawn) 122%
O=C1N=C(N2CCCC2)S/C1=C\C=C\c1ccccc1 7.74%
Cc1nn2c(CN(C(=O)CN3CCOCC3)c3ccccc3)nnc2c2ccccc12 -1.66%
O=C(CCCCn1c(=O)[nH]c2ccsc2c1=O)NCc1cccnc1 0.446%
CCCC(=O)Nc1cccc(NC(=O)c2cccc([N+](=O)[O-])c2C)c1 8.31%
CCOC(=O)/C(C#N)=C/c1cc(C)n(-c2ccccc2)c1C 23.8%
Cc1cccc(NC(=O)c2sc(-c3ccccc3)nc2-c2ccc([N+](=O)[O-])cc2)c1 1.84%
CCCCNC(=O)C(c1ccc(OCC(=O)OC)c(C(=O)OC)c1)N(CCc1c[nH]c2ccccc12)C(=O)CCCCCN1C(=O)NC(c2ccc(-c3ccccc3)cc2)C(C(=O)OCc2ccccc2)=C1C (stereo not drawn) -3.99%
CC1=C(C(=O)Nc2ccccc2)C(c2cc(CN3CCOCC3)cs2)C2=C(CCCC2=O)N1 (stereo not drawn) -6.96%
COC(=O)C1(Cc2ccccc2)NC(c2ccccc2C)C2C(=O)N(c3ccc4c(c3)OCO4)C(=O)C21 (stereo not drawn) 1.42%
Cc1cccc(N(Cc2ccccc2)C(=O)CCl)c1 30.1%
CCN(C(=O)COC(=O)/C=C/c1ccccc1)C1CCCCC1 -5.04%
CC(C)(C)C(CN1CCCC1)OC(=O)c1ccccc1 (stereo not drawn) -1.59%
COc1ccc(OC)c(N=C2SCCCN2C(=O)c2ccc(N3C(=O)CCC3=O)cc2)c1 -7.4%
CCOc1ccc(CCNC(=O)c2nn(C)c3c2CS(=O)(=O)c2ccccc2-3)cc1 16.6%
Cc1cc(C)c2cc(CN(CCN(C)C)C(=O)Nc3ccccc3Cl)c(=O)[nH]c2c1 5.03%
Cc1ccc(C(=O)N2CCCC(Nc3ccc(F)cc3)C2)cc1C (stereo not drawn) 0.822%
Cc1ccc(-n2ncc3c(NCc4ccc5c(c4)OCO5)ncnc32)c(C)c1 26.2%
Nc1ccccc1SCC(=O)Nc1ccc2c(c1)OCCO2 -0.379%
CC(=O)c1ccc(NC(=O)c2cnn3ccccc23)cc1 5.6%
Cc1cc(/C([O-])=C(/C(=S)Nc2ccccc2)[n+]2ccccc2)c(C)n1-c1ccccc1 5.95%
NC(=O)COC(=O)c1cc(=O)[nH]c2ccccc12 -4.28%
COc1ccc(NC(=O)CN(C)CC(=O)Nc2ccc3c(c2)CCC3)cc1 -2.35%
CCO[C@@H]1OC(C(=O)NCc2ccccc2)=C[C@H](c2ccc3c(c2)OCO3)[C@H]1CCCO -7.04%
CC[n+]1c(/C=C/c2cc([N+](=O)[O-])ccc2O)ccc2ccccc21 14.5%
COc1ccc(N2CCN(S(=O)(=O)c3cc4c(cc3C)N(C(C)=O)CCO4)CC2)cc1 10.3%
COc1ccc(NC(=O)CCN2CCN(S(=O)(=O)c3ccc(OC)cc3)CC2)cc1 13.3%
Cc1cc(NC(=O)C2C3C(=O)N(Cc4ccc(Cl)cc4)C(C(=O)NC(C)(C)C)C34C=CC2(C)O4)no1 (stereo not drawn) -4.82%
COc1cc(OC)c(NC(=O)CN(C)S(=O)(=O)c2ccc3[nH]c(=O)oc3c2)cc1Cl -1.32%
O=C(CCl)NC(Cc1ccccc1)c1ccccc1 (stereo not drawn) 4.64%
O=C(CCl)Nc1ccccc1C(=O)c1ccccc1 1.46%
O=C1C2CCCN2c2ccc(S(=O)(=O)N3CCOCC3)cc2N1Cc1cccc(C(F)(F)F)c1 (stereo not drawn) 2.71%
O=C(CSc1nnc(CNC(=O)c2cccs2)o1)NCc1ccc(F)cc1 -4.17%
COCCNC(=O)CSC1=N/C(=C/c2ccc(Cl)c(Cl)c2)C(=O)N1c1ccccc1F 34.4%
CC(C)Sc1nc(SCC(=O)NCc2ccco2)c2c3c(sc2n1)COC(C)(C)C3 17.8%
CCOC(=O)N1CCN(C(=S)Nc2ccc(C)cc2C)CC1 -2.21%
CC1CCCN(S(=O)(=O)c2ccc(Br)s2)C1 (stereo not drawn) 1.88%
Cc1ccc(Cl)cc1NC(=O)C1COc2ccccc2O1 (stereo not drawn) -0.666%
CN(C)c1ccc(/C=N/NC(=O)C2COc3ccccc3O2)o1 (stereo not drawn) 7.29%
O=S(=O)(Cc1cc(Oc2ccccc2)nc(-c2ccccc2)n1)c1ccccc1 23.5%
O=C(O)C(=O)Nc1ccc(NC(=O)C(c2ccccc2)c2ccccc2)cc1 -4.7%
CCCS(=O)(=O)N1CCc2cc(OC)c(OC)cc2C1 -3.49%
Nc1ncnc2nc(N3CCN(C(=O)c4ccccc4)CC3)[nH]c12 -1.58%
O=C(CSC(=S)N1CCOCC1)Nc1nc(-c2ccccc2)c(-c2ccccc2)o1 -2.41%
Nc1nc(Cl)nc2c1ncn2C1CC(O)C(CO)O1 (stereo not drawn) 1.43%
CN1CCN(S(=O)(=O)c2cccc(C(=O)NCCC3=CCCCC3)c2)CC1 -0.832%
COc1ccc(N2CCN(c3ccc(NC(=O)NN)cc3)CC2)cc1 9.66%
Cc1cc(NC(=O)c2ccc3nc(C)sc3c2)no1 -6.84%
COc1ccccc1N1CCN(C(=S)Nc2ccc(F)cc2)CC1 -0.471%
O=c1[nH]cc(S(=O)(=O)c2ccccc2)[nH]1 -5.55%
CC1CCN(CC(=O)NC2CCCCC2)CC1 -2.37%
CCS(=O)(=O)N1CCN(C(=O)c2ccccc2)CC1 0.578%
Cc1ccc2c(c1)c(C)c(C)n2CC(O)Cn1nnc2ccccc21 (stereo not drawn) 0.602%
O=S1(=O)N[C@H](c2ccccc2)C[C@H](c2ccc(C(F)(F)F)cc2)O1 1.91%
CC(C)[C@H](NC(=O)Cc1ccccc1)C(=O)OCc1cc(=O)n2c(n1)sc1ccccc12 0.187%
Cc1ccc(CN2CCN(Cc3cccc(OCCO)c3)CC2CCO)o1 (stereo not drawn) -1.47%
Fc1ccc(-n2cc(CNCCc3ccccn3)c(-c3ccccc3Cl)n2)cc1 6.94%
Cc1ccc(-c2nn(-c3ccccc3)cc2CN(C)C(=O)CCC(=O)O)cc1C 4.16%
CN=c1scc(-c2cccs2)n1/N=C/c1ccccc1O 21.7%
CN=c1scc(-c2ccccc2F)n1/N=C/c1ccc[nH]1 30.7%
CN(C)S(=O)(=O)c1ccc(-c2csnn2)s1 0.103%
CCn1c(C(C#N)/C(=N\S(=O)(=O)c2cccs2)c2ccccc2)nc2ccccc21 (stereo not drawn) -6.65%
Cc1ccc(S(=O)(=O)N2CCC(C(=O)N[C@@H](Cc3ccccc3)C(=O)O)CC2)cc1 0.492%
CCN1C(=O)c2ccccc2S(=O)c2ccc(C(=O)NCc3ccc(OC)cc3)cc21 (stereo not drawn) -1.83%
Cc1ccc(C(=O)Nc2cc3ccccc3oc2=O)cc1 -1.68%
Cc1nc2ccc(NC(=O)N3CCSCC3)cc2s1 -4.41%
COC(=O)c1cc(S(=O)(=O)NCc2ccc(F)cc2)cn1C -1.23%
COc1ccc(CNC(=O)CCCNC(=O)c2ccc(Cl)cc2)cc1OC -2.5%
C=CCOc1ccccc1CN(C(=O)CCl)c1ccc2c(c1)OCO2 6.58%
